Data on 39 molecules can be found in PubChem BioAssay (EPA / NIEHS).

In experiment [1] the target is human CYP2C9, CYP2C9 (gene 1559) (UniProt P11712). Description: NVS_ADME_hCYP2C9: NovaScreen (NVS) CYP450-related Enzyme Activity (ADME) Assay for human CYP2C9 (AID 2283108). The procedure, abridged: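 Cell-free assay of recombinant human CYP2C9 produced in Sf9 cells, with enzyme activity read by fluorescence intensity 0.75 h after compound addition. Loss of signal versus an acetonitrile negative control indicates inhibition. Primary screen used 10 uM in duplicate; actives were retested in concentration series.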

Experiment [2] deals with human Acetylcholinesterase (AChE), ACHE (gene 43) (UniProt P22303). Description: NVS_ENZ_hAChE: NovaScreen (NVS) Enzymatic Assay for human Acetylcholinesterase (AChE) (AID 2283129). The procedure, abridged: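 Cell-free colorimetric enzyme-activity assay; compounds read 0.33 hour after dosing, loss of signal vs DMSO baseline. Primary screen in duplicate at 25 uM single concentration, with active compounds retested in concentration series.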

For experiment [3], the target named is human AMP-activated Protein Kinase, alpha 1 (AMPKa1), PRKAA1 (gene 5562) (UniProt Q13131). Nature of the experiment: NVS_ENZ_hAMPKa1: NovaScreen (NVS) Enzymatic Assay for human AMP-activated Protein Kinase, alpha 1 (AMPKa1) (AID 2283130). The procedure, abridged:
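Recombinant human AMPKα1 activity was measured cell-free by fluorescent substrate conversion with electrophoretic mobility-shift separation, 1 h after dosing. Duplicate single-point screening was at 25 uM; actives (≥30% inhibition) were retested in concentration-response up to 50 uM.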

Experiment [4] concerns the target Cytochrome P450 2C19 (Homo sapiens) (UniProt P33261). Nature of the experiment: NVS_ADME_hCYP2C19: NovaScreen (NVS) CYP450-related Enzyme Activity (ADME) Assay for human CYP2C19 (AID 2283113).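 For AC50: potency for inhibition seen as loss of fluorescent signal.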 The gist of the method:
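Fluorescence intensity was measured 1 hour after chemicals were added to insect-cell-derived recombinant CYP2C19 with fluorogenic substrate. Decreased signal versus acetonitrile control was taken as reduced enzyme activity; initial testing used 10 uM in duplicate.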

Experiment [5] concerns the target human CYP2D6, CYP2D6 (gene 1565) (UniProt P10635). Description: NVS_ADME_hCYP2D6: NovaScreen (NVS) CYP450-related Enzyme Activity (ADME) Assay for human CYP2D6 (AID 2283107). The gist of the method: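 Insect-cell recombinant enzyme + fluorogenic substrate, cell-free; 1 h incubation; fluorescence intensity readout. Acetonitrile = neg. ctrl/baseline. Single-point 10 uM, duplicate; follow-up concentration series.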

Experiment [6] deals with Cytochrome P450 3A4 (Homo sapiens) (UniProt P08684). Description: NVS_ADME_hCYP3A4: NovaScreen (NVS) CYP450-related Enzyme Activity (ADME) Assay for human CYP3A4 (AID 2283110). The procedure, abridged:
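Cell-free assay using insect-cell-expressed human CYP3A4 with a fluorogenic substrate; fluorescence intensity was read 0.33 hour after dosing. Loss of signal relative to acetonitrile vehicle indicated inhibition. Primary single-concentration screen at 10 uM, in duplicate, then concentration series.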

Experiment [7] deals with human Caspase 2 (CASP2), CASP2 (gene 835) (UniProt P42575). Description: NVS_ENZ_hCASP2: NovaScreen (NVS) Enzymatic Assay for human Caspase 2 (CASP2) (AID 2283135). The gist of the method: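 E. coli-expressed enzyme in a cell-free protease assay, fluorescence read 1 h after dosing. Compounds at 25 uM in duplicate, with concentration-response up to 50 uM for hits; loss of signal against DMSO baseline.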

For experiment [8], the target named is human CYP4F12, CYP4F12 (gene 66002) (UniProt Q9HCS2). Nature of the experiment: NVS_ADME_hCYP4F12: NovaScreen (NVS) CYP450-related Enzyme Activity (ADME) Assay for human CYP4F12 (AID 2283111). The procedure, abridged:
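Cell-free fluorescence assay of recombinant human CYP4F12 activity on a specific substrate, read 0.5 h after dosing. Primary screen in duplicate at 10 uM, then concentration series for actives; loss of signal fitted against acetonitrile negative control.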

The target of experiment [9] is human Acid Phosphatase 1 (ACP1), ACP1 (gene 52) (UniProt P24666). Description: NVS_ENZ_hACP1: NovaScreen (NVS) Enzymatic Assay for human Acid Phosphatase 1 (ACP1) (AID 2283136). The procedure, abridged: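 Recombinant enzyme expressed in Sf9 cells, tested cell-free; activity read by fluorescence with electrophoretic mobility shift separation of substrate and product, 1.5 h after dosing. Primary screen in duplicate at 25 uM, actives then run in concentration series; loss of signal versus DMSO.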

Another experiment concerns the target Caspase-1 (Homo sapiens) (UniProt P29466). Nature of the experiment: NVS_ENZ_hCASP1: NovaScreen (NVS) Enzymatic Assay for human Caspase 1 (CASP1) (AID 2283132). As for the experimental part: NVS_ENZ_hCASP1 is a biochemical, single-readout assay that uses extracted gene-proteins from E. coli in a cell-free assay. Measurements were taken 1 hour after chemical dosing in a 96-well plate.NVS_ENZ_hCASP1 is one of one assay component(s) measured or calculated from the NVS_ENZ_hCASP1 assay. It is designed to make measurements of enzyme activity, a form of enzyme reporter, as detected with fluorescence intensity signals by Fluorescence technology.Data from the assay component NVS_ENZ_hCASP1 was analyzed into 1 assay endpoint. This assay endpoint, NVS_ENZ_hCASP1, was analyzed in the positive analysis fitting direction relative to DMSO as the negative control and baseline of activity. […] Furthermore, this assay endpoint can be referred to as a primary readout, because this assay has produced multiple assay endpoints where this one serves a enzymatic activity function. […]
Binding assays used specific radioligands (tritiated, iodinated) with non-radioactive competitive displacement ligands in agonist or antagonist protocols (as indicated) and various reference compounds and inhibitors to titrate specific binding to receptors and transporters. Most enzyme assays (CYPs, kinases, phosphatases, proteases, HDACs) used recombinant protein and specific substrates (fluorescence mostly, some colorimetric and radioactive) and inhibitors, followed by a biochemical separation of substrate and product. […]

Records with an inconclusive call do not appear. The source made the active and inactive calls. Rule for the calls: active = hit-call score of the fitted dose curve at least 0.9, where 1 is the maximum; inconclusive = response in the unintended direction; inactive = score below 0.9.

Sequence of Cytochrome P450 3A4 (Homo sapiens) (P08684 whole entry, looked up): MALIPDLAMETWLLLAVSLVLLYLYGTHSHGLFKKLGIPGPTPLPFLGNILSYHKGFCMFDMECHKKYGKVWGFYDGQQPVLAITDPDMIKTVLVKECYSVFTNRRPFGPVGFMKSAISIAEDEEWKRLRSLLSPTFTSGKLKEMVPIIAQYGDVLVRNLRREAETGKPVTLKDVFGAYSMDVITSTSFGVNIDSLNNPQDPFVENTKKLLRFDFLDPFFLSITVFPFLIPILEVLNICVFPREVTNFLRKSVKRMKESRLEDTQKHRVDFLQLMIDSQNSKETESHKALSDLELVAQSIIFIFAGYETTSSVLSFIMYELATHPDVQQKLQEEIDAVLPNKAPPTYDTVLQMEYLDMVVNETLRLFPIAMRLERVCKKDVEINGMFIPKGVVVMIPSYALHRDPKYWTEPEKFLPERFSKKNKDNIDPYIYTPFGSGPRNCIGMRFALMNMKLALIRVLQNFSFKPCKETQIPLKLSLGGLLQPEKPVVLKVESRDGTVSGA
Sequence of human Acetylcholinesterase (AChE), ACHE (gene 43) (P22303 whole entry, looked up): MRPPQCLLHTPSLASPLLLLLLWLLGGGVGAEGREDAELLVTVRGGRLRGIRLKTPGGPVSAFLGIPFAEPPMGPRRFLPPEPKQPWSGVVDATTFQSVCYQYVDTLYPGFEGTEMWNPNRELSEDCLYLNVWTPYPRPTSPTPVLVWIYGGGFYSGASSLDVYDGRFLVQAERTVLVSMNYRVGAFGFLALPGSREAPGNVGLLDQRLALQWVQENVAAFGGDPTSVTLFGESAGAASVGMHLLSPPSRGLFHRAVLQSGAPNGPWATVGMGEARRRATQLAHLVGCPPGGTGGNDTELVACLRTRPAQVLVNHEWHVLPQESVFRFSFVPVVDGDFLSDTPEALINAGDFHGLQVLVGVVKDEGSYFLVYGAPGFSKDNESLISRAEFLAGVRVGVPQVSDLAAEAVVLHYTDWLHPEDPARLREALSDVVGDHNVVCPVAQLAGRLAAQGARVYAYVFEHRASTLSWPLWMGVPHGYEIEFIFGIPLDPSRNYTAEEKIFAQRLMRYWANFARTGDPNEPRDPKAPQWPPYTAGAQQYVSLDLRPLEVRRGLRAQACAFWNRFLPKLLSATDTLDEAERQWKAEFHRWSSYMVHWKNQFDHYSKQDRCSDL
Sequence of human CYP2D6, CYP2D6 (gene 1565) (P10635 whole entry, looked up): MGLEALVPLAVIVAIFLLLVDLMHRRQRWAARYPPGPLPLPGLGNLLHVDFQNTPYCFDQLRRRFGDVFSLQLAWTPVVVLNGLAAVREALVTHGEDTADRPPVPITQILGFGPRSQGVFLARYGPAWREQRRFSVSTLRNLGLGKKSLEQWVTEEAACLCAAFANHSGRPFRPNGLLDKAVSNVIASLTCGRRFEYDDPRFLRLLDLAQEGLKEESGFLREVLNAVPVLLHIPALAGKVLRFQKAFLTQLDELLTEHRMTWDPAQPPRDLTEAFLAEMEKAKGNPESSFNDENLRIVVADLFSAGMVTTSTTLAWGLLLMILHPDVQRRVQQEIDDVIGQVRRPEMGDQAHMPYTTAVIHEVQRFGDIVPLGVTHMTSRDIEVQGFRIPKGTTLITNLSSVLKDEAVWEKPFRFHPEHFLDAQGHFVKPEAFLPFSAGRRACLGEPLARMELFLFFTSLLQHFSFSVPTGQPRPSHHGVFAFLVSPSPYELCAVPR
Sequence of human Caspase 2 (CASP2), CASP2 (gene 835) (P42575 whole entry, looked up): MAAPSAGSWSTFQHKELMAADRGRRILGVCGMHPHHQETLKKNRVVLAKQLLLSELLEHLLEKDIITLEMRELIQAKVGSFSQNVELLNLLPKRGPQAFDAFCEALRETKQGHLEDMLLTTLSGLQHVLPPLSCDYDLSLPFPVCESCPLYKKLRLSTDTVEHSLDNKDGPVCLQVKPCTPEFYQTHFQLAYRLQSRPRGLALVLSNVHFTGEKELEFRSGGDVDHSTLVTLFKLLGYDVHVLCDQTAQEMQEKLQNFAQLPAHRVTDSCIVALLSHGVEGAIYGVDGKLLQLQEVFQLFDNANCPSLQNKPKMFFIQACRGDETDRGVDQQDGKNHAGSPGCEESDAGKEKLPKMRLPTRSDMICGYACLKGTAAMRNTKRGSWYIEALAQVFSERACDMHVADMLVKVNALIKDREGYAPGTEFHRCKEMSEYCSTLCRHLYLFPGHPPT
Sequence of human AMP-activated Protein Kinase, alpha 1 (AMPKa1), PRKAA1 (gene 5562) (Q13131 whole entry, looked up): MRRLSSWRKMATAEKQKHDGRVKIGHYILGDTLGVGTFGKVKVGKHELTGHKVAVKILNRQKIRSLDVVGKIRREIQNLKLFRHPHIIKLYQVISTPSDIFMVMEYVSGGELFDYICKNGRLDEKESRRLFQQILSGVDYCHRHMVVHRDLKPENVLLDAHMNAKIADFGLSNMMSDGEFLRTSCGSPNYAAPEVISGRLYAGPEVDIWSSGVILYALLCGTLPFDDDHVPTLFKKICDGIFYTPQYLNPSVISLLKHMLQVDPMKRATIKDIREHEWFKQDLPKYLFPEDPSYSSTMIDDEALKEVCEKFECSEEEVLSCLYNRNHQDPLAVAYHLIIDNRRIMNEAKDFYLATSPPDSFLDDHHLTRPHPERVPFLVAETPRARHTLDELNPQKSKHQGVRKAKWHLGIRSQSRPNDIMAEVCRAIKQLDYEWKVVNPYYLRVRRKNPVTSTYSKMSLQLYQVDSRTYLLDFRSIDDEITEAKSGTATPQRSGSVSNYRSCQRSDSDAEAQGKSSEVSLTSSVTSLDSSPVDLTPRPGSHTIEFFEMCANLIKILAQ
Sequence of human CYP2C9, CYP2C9 (gene 1559) (P11712 whole entry, looked up): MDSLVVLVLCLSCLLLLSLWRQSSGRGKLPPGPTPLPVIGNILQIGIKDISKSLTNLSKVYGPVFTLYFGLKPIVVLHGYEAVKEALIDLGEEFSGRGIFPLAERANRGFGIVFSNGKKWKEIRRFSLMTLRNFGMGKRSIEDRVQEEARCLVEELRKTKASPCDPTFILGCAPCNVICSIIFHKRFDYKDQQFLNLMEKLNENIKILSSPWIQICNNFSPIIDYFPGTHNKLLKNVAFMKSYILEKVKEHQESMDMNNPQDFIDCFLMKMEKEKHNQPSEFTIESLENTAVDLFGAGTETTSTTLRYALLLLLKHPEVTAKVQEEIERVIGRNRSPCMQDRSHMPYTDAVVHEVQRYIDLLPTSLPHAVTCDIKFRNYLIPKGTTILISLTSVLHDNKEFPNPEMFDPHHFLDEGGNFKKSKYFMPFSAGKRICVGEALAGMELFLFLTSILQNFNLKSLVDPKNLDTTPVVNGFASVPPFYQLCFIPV
Sequence of human CYP4F12, CYP4F12 (gene 66002) (Q9HCS2 whole entry, looked up): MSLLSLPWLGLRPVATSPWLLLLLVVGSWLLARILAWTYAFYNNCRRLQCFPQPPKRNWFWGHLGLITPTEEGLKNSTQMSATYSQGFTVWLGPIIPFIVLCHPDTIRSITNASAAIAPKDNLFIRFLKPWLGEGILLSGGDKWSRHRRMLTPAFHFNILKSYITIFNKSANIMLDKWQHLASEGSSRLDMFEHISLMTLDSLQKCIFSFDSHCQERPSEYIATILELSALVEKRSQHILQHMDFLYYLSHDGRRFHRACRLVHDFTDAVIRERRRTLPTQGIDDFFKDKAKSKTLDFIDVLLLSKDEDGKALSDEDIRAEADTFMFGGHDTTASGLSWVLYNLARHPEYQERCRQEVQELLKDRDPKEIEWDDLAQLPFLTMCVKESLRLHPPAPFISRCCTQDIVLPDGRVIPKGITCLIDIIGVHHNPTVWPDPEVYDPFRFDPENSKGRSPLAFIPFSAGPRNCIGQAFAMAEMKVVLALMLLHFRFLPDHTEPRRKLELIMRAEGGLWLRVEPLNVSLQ
Sequence of Caspase-1 (Homo sapiens) (P29466 whole entry, looked up): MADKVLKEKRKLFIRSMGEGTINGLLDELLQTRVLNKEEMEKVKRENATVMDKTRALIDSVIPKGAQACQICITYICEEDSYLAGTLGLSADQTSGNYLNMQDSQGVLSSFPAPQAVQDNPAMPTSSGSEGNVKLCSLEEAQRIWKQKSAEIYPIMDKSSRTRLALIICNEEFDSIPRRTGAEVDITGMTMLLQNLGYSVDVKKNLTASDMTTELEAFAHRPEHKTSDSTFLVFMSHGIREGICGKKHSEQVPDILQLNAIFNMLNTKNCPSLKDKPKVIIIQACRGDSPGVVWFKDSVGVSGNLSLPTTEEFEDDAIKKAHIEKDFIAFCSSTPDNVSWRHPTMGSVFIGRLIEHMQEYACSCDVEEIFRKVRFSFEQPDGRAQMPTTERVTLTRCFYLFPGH
Sequence of human Acid Phosphatase 1 (ACP1), ACP1 (gene 52) (P24666 whole entry, looked up): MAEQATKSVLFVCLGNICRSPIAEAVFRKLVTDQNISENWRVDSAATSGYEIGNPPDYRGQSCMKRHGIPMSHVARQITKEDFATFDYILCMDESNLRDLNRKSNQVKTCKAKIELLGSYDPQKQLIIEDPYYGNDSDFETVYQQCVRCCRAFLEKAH

As a reminder, the AC50 is the concentration at which the activity in the assay is half-maximal. As to `CCC12COCN1COC2`, the AC50 in experiment [1] was 3.73 µM (active).
Same read-out and setting: then `CC(C)(O)c1cnn2c(-c3ccc(F)c(-c4c(F)cccc4C#N)c3)cnc2n1`, with 2.24 µM (active).
Turning to `CCCCC(CC)COC(=O)c1ccc(C(=O)OCC(CC)CCCC)c(C(=O)OCC(CC)CCCC)c1` (centres undefined), the outcome in [2] and in experiment [3] was inactive.
`Nc1ccc(Cc2ccc(N)cc2)cc1`: the AC50 in experiment [4] is 14.4 µM (active).
Consider `[Cl-].[Cl-].[Hg+2]`, for which the AC50 in [5] is 3.44 µM (active); in experiment [1], 3.68 µM (active); in experiment [6], 0.975 µM (active); in experiment [4] it was 0.812 µM (active). Also, the call in [7] was inactive.
In the case of `Cc1cc(N=Nc2ccccc2C)ccc1N`, the values for the AC50 in [1] and in [4] were 4.5 µM (active) and 2.69 µM (active), respectively.
As for `CO[C@@H]1[C@H](OC(=O)NC(=O)CCl)CC[C@]2(CO2)[C@H]1[C@@]1(C)O[C@@H]1CC=C(C)C`, the values for the concentration at half-maximal activity (AC50) in [6] and in experiment [4] were 2.38 µM (active) and 2.21 µM (active), respectively.
For `CC(C)(C)C(O)(CCc1ccc(Cl)cc1)Cn1cncn1` (centres undefined), the AC50 in experiment [1] was 6 µM (active); in experiment [6] it was 5.27 µM (active); in experiment [4], 0.698 µM (active).
`OCCOCCO`: the call in experiment [6] was inactive.
Take `CCC[CH2][Sn]([Cl])([CH2]CCC)[CH2]CCC`: the molecule was called inactive in experiment [2].
Regarding `O=C(N[C@H](c1ccccc1)[C@@H]1CN2CCC1CC2)c1c(Cl)ccc(C(F)(F)F)c1Cl`, the AC50 in experiment [5] is 3.5 µM (active). In addition, the call in [6] was inactive.
In the case of `CCN(CC)N=O`, in [8], the AC50 is 6.21 µM (active). The result in experiment [3] and in [9] was inactive.
Consider `Clc1ccc(C(c2ccc(Cl)cc2)C(Cl)Cl)cc1`, for which the AC50 in experiment [4] is 4.79 µM (active).
In the case of `O=[N+]([O-])C(Br)(CO)CO`, the molecule was classed as inactive in experiment [5] and in [6]. Moreover, the AC50 in experiment [1] is 3.26 µM (active); in experiment [4], 1.93 µM (active); in experiment [2] it was 29.5 µM (active).
Take `CS(=O)(=O)NC(=O)c1cc(Oc2ccc(C(F)(F)F)cc2Cl)ccc1[N+](=O)[O-]`: in experiment [1], the AC50 is 6.1 µM (active).
Turning to `Nc1ccc(Cl)cc1N`, the call in experiment [4] was inactive.
For `CCCCCCCCn1sccc1=O`, the AC50 in experiment [5] is 7.91 µM (active); in experiment [1] it was 7.51 µM (active); in [6], 8.75 µM (active); in experiment [4], 6.04 µM (active).
For the molecule `Oc1ccccc1Cl`, the molecule was called inactive in experiment [3].
Consider `ClCCOCCCl`, for which the AC50 in experiment [1] is 15 µM (active).
Turning to `O=C(Oc1ccc(Br)cc1)N1CCN2CCC1CC2`, the molecule was classed as inactive in experiment [3].
Consider `Nc1ccc([N+](=O)[O-])cc1`, for which the AC50 in experiment [4] is 6.15 µM (active).
Same read-out and setting: then `CCCCOC(=O)c1ccccc1C(=O)OCc1ccccc1`, with 2.72 µM (active).
For `CCNS(=O)(=O)C(F)(F)C(F)(F)C(F)(F)C(F)(F)C(F)(F)C(F)(F)C(F)(F)C(F)(F)F`, the AC50 in experiment [1] is 0.226 µM (active); in [4], 9.65 µM (active). Besides, the result in experiment [3] and in experiment [9] was inactive.
For `COP(=S)(OC)SCN1C(=O)c2ccccc2C1=O`, the AC50 was 6.97 µM (active) in experiment [5], 4.74 µM (active) in [1] and 0.593 µM (active) in experiment [4].
On to `Cc1ccc(N=C=O)cc1N=C=O`, for which the AC50 in experiment [2] was 8.65 µM (active); with Caspase-1 (Homo sapiens), 25 µM (active). Moreover, the call in experiment [7] was inactive.
Consider `Cc1ccc([N+](=O)[O-])cc1`, for which the call in experiment [8] was inactive.
For the molecule `CCOc1cccc(C2(N3CCN(c4ccccc4)CC3)CCC(C)CC2)c1` (centres undefined), the half-maximal activity concentration (AC50) in experiment [8] was 4.36 µM (active).
The same measure, in the same setting: then `Clc1ccccc1Cl`, with 1.91 µM (active).
Regarding `O=C(Nc1ccccc1)c1ccccc1I`, the molecule was classed as inactive in experiment [6]. The AC50 in [4] was 4.95 µM (active).
Take `CN(C)[C@@H]1C(=O)C(C(N)=O)=C(O)[C@@]2(O)C(=O)C3=C(O)c4c(O)cccc4[C@@](C)(O)[C@H]3C[C@@H]12`: in the experiment with Caspase-1 (Homo sapiens), the call was inactive.
For the molecule `Nc1ccc(Oc2ccc(N)cc2)cc1`, the molecule was classed as inactive in experiment [5] and in [4]. The AC50 in experiment [6] is 7.04 µM (active).
In the case of `CCCCCCCCOC(=O)c1ccc(C(=O)OCCCCCCCC)c(C(=O)OCCCCCCCC)c1`, the result in [2] and in experiment [7] was inactive.
Take `CCCCCOC(=O)c1ccccc1C(=O)OCCCCC`: the result in experiment [2] was inactive.
With `CNC(=O)Oc1cccc2c1OC(C)(C)C2`, in [2], the AC50 is 0.497 µM (active).
Consider `Oc1ccc2ccc3cccc4ccc1c2c34`, for which the AC50 in [1] was 2.53 µM (active); in experiment [6] it was 6.74 µM (active); in experiment [2], 7.92 µM (active); in [3], 6.02 µM (active).
In the case of `N#CC(Br)(Br)C(N)=O`, the molecule was classed as inactive in experiment [6].
For the molecule `Nc1ccc(N=Nc2ccccc2)cc1`, the molecule was classed as inactive in experiment [5] and in experiment [8]. Also, the AC50 in experiment [1] is 7.26 µM (active); in experiment [4], 6.47 µM (active).
On to `CCOC(=O)[C@]1(c2ccccc2)Oc2ccccc2[C@@H]1N`, for which the AC50 was 1.3 µM (active) in [5]; 5.79 µM (active) in experiment [1]; 6.56 µM (active) in experiment [6]; 2.09 µM (active) in experiment [4]; 24.3 µM (active) in [2].
Consider `C[C@]12C=CC3=C4CCC(=O)C=C4CC[C@H]3[C@@H]1CC[C@@H]2O`, for which the AC50 in experiment [4] is 5.75 µM (active).
